ChEMBL document CHEMBL3988442, “University of Dundee, Small-Polar-MMV Screening Library” (2021)
Hit rate of the full screen: of about 48,000 compounds, about 13,000 (27%) showed an effect of 50% or more. The list shows a part of the results.

system: Wolbachia pipientis; experiment: Anti-Wolbachia Cell-Based Screen; assay type: functional; set-up: scale not given: in the data most compounds retested in dose-response had high values; conditions: 5 µM

SMILES | Percent Effect
COc1cc(CNCCc2cnn(C)c2)cc2c1OCCO2 | -13.22%
CC(C)n1ccnc1CN1C(=O)OC[C@@H]1c1ccccc1 | 11.77%
CC1COCCN1Cc1nc(-c2ccsc2)no1 (stereo unspecified) | 130%
COc1ncccc1NC(=O)c1[nH]nc(C(C)C)c1Br | 15.14%
CNc1ccc(CC2CCCN(Cc3c[nH]cn3)C2)nn1 (stereo unspecified) | 113.9%
c1csc(N2CCN(Cc3cc4n(n3)CCNC4)CC2)n1 | -2.451%
Cc1cccc(CO[C@H]2CO[C@@]3(CCN(S(=O)(=O)N(C)C)C3)C2)n1 | -27.75%
CN(C)Cc1cc(C2CCN(C(=O)C3CCCNC3)CC2)nn1C.Cl (stereo unspecified) | 84.37%
O=C(NCCCn1cccn1)C1CCC(=O)N(CC2CCCCC2)C1 (stereo unspecified) | -8.272%
CC(Cn1cccn1)NS(=O)(=O)Cc1ccc(F)cc1 (stereo unspecified) | 0.5755%
CN(C)C(=O)C1CCc2nnc(C(C)(C)C)n21 (stereo unspecified) | 107%
NC(=O)CN1C(=O)CO[C@H]2CN(Cc3ccc(C(F)(F)F)cc3)C[C@H]21 | -2.639%
O=C(O)c1cccnc1CN(Cc1ccsc1)C1CC1 | -4.109%
CC(CC(=O)O)CC(=O)Nc1sc2c(c1C(N)=O)CCc1ccccc1-2 (stereo unspecified) | 127.8%
Cc1nn(C)c(C)c1CC(=O)N1CCCC(n2ccnc2)C1 (stereo unspecified) | -6.925%
O=C(C1CC1)N1CCN2C[C@@H](CO)[C@H](c3ccccc3)[C@H]2C1 | 89.49%
CCN1CCC(CNC(=O)C2(c3cccc(C)c3)CC2)C1 (stereo unspecified) | -3.143%
CCc1noc(CNc2nc(-c3cccnc3)nc3c2CCNCC3)n1 | 3.724%
COc1ccc(CN2C[C@@H](CN(C)CCO)[C@@H](CO)C2)cc1Cl | -12.8%
CCN(CC)CCSc1nnc(N2CCN(c3ccc(F)cc3)CC2)s1 | 10.77%
CN(Cc1ccc(-n2ccnc2)cc1)Cc1ncc[nH]1 | -4.002%
CC1c2ncc(COc3cccnc3)n2CCN1Cc1ccco1 (stereo unspecified) | 103.4%
CN1CCN(Cc2cn3c(n2)CN(C(=O)N2CCCC2)CC3)CC1 | -9.344%
CC1=Nc2c(c(O)nn2C(C)C)C(c2cnn(C)c2)S1 (stereo unspecified) | 103.6%
CNc1cccc(CC2COCCN(C(=O)c3cccnc3)C2)n1 (stereo unspecified) | 118.9%
CC(C)(C#N)c1ccc(NS(=O)(=O)CC2CCCCO2)cc1 (stereo unspecified) | -23.28%

SMILES | Percent Effect
CN(C)c1cc2c(nn1)CCN(C(=O)C1COc3ccccc3C1)C2 (stereo unspecified) | -4.709%
CC(C)(C)OC(=O)NC(C)(C(N)=O)c1cccc(Cl)c1 (stereo unspecified) | 178.1%
CC(C(=O)O)N1CC2(CCC1=O)CCN(CCSc1ccccc1)CC2 (stereo unspecified) | -16.96%
CC(C)OC(=O)NCc1ccc(NCc2cnn(C(C)(C)C)c2)cc1 | 104.7%
Cc1cc(C2CCCN(CCCNS(C)(=O)=O)C2)n[nH]1 (stereo unspecified) | -11.22%
CC1CCc2nc(O)c(C(=O)NCCCN3CCN(C)CC3)cc2C1 (stereo unspecified) | -5.002%
CCOCC1CN(C(=O)c2ccoc2)Cc2cnn(C)c21 (stereo unspecified) | 92.74%
CCc1nc(C2CCCN(C(=O)c3ccc(O)nc3)C2)no1 (stereo unspecified) | 94.4%
CC(=O)N1CCN(C(=O)c2cnc(OC(C)C)c(Cl)c2)CC1 | -40.95%
CCC1CCCCN1C(=O)Cn1cnc(C#N)n1 (stereo unspecified) | -4.598%
CCn1cc(CNc2ccc(N(C)CCOC)cn2)cn1 | 3.344%
Cc1ccccc1N1CCN(C(=O)Cc2ccc3c(c2)OCO3)CC1=O | -22.32%
N#CCCSc1sc2c(O)cc(O)nc2c1C#N | 107.9%
CCN(C)Cc1cccc(CNC(=O)NCCc2ccccn2)c1 | 112.6%
CN(CCCOc1ccccc1)Cc1nc2c(cnn2C)c(=O)[nH]1 | 105%
Cc1cccc(OC2CN(C(=O)c3cnn(C)c3)C2)c1 | -4.108%
CC(=O)Nc1nc(C(=O)N2CCC(Nc3cccnn3)CC2)cs1 | -3.618%
CN(CCOc1ccc(Cl)cc1)Cc1ccc(S(=O)(=O)N(C)C)o1 | 82.71%
Cc1nonc1CN(C)CC1(O)CCCN(CCC2CCCCC2)C1=O (stereo unspecified) | 3.713%
CC(C)c1ccc(CCC(=O)N(C)C2CCN(C)C2=O)cc1 (stereo unspecified) | -1.182%
COCCN1CCC2(CCN(Cc3nccs3)CC2)C1=O | -0.9039%
CC(C)(C)OC(=O)N1CSC[C@@H]1C(=O)NCc1ccncc1 | -9.296%
O=C(O)C(F)(F)F.O=C1NC2(CCN(CC3CC3)CC2)CC1c1ccccc1 (stereo unspecified) | -3.708%
Cc1nsc(NC(=O)N2CCC(C(C)(C)O)CC2)n1 | -12.37%
CNS(=O)(=O)CC1CCCN1c1ccccn1 (stereo unspecified) | -17.04%
O=C(CCCn1cncn1)N1CCCCC1c1nccs1 (stereo unspecified) | -0.08053%

SMILES | Percent Effect
Cc1ccc(NC(=O)NC(C)c2nc[nH]n2)cc1 (stereo unspecified) | -1.45%
CCS(=O)(=O)NCCNc1c(C#N)cnc2c(C)cc(F)cc12 | -8.935%
CC(C)(CO)CCCNC(=O)NC1(C)Cc2ccccc2C1 | 128.7%
c1ncn(CC2CN(Cc3csc(C4CCCC4)n3)CCO2)n1 (stereo unspecified) | -2.779%
O=C(NCCN1CCOCC1)NCc1ccc(-n2cccn2)cc1 | -7.54%
Cc1nnc(N2C[C@H](OCc3ccncc3)[C@H]3OCCC[C@H]32)s1.O=C(O)C(F)(F)F.O=C(O)C(F)(F)F | -4.606%
Cc1nc(CN2CCCC(N(C)c3ccc(C#N)cn3)C2)no1 (stereo unspecified) | 1.567%
CC(C)CN1CCN(C(=O)Nc2cc(C(F)(F)F)c[nH]c2=O)CC1 | -8.263%
Cc1cc(CN2CCCC2c2noc(C3CC3)n2)c2ccccc2n1 (stereo unspecified) | 1.295%
COc1nc2c(cc1C(=O)N1C[C@H](N)C[C@H]1C(=O)NC(C)C)CCC2 | -26.43%
O=C(c1cnc(COc2ccccc2)nc1O)N1CCOCC1 | 1.405%
COc1ccc(CN2CC(=O)N(c3ccc(C)cc3)CC2C)cc1O (stereo unspecified) | -1.266%
CCCOC1CCCN(c2nc(COC)nc3c2cnn3C)C1 (stereo unspecified) | 118.8%
Cn1cnc(S(=O)(=O)N2CC3(CCN(c4ccccc4)C3)C2)c1.O=C(O)C(F)(F)F | 94.4%
COc1ccc2c(c1)OCC(Cc1cnccc1N)C2 (stereo unspecified) | 13.35%
O=C(Nc1ccc2c(c1)OCO2)N1CCN(CCn2cccn2)CC1 | 14.77%
O=C(N1CCSCC1)C1(O)Cc2ccccc2C1 | 1.421%
CCc1cc(NCC(N)=O)nc(N2CCCCC2)n1 | 3.256%
CCNc1ccc(-c2ccnc3c2ccn3C)nn1 | -1.559%
COC(=O)c1ccc(N2CCN(C(=O)c3cnn(C)c3)C(C)C2)cc1 (stereo unspecified) | 5.538%
CC(=O)N1CCC(N2CC[C@H](c3nc4cc(F)ccc4o3)C2)CC1 | -6.986%
COc1ncc(CN2CCOC(C)(C(=O)N3CCOCC3)C2)cn1 (stereo unspecified) | 124.6%
Cc1nsc(N2CCCN(c3nc(C4CC4)ns3)CC2)n1 | 3.492%
Fc1ccc(CN2CCO[C@H]3[C@H](OCc4ccncc4)CC[C@@H]32)cc1.O=C(O)C(F)(F)F.O=C(O)C(F)(F)F | 140.9%
CCN1CC2(CC1=O)CN(C(C)=O)CCN(C(=O)c1ccco1)C2 (stereo unspecified) | 6.232%
O=C(O)C1(Oc2ccc3ccccc3c2)CCN(c2ncccn2)CC1 | -9.781%

SMILES | Percent Effect
Cn1ncc2c1C(COCC1CC1)CN(C(=O)c1ccoc1)C2 (stereo unspecified) | 107.9%
Cc1ccccc1CSc1nc(N)cc(N2CCOC(C(N)=O)C2)n1 (stereo unspecified) | 17.62%
O=C(c1ccc(-n2cccn2)nc1)N1CCCN(c2cccnn2)CC1 | 2.596%
CN(C)CCN1CCO[C@H]2CN(C(=O)c3ccsc3)C[C@H]21.O=C(O)C(F)(F)F.O=C(O)C(F)(F)F | 117.2%
NC(=O)C1CCCN1CCCc1ccc(Cl)cc1 (stereo unspecified) | -0.6682%
Nc1nc2c(c(NC(=O)Nc3cccc(Cl)c3)n1)CCCC2 | 7.303%
CC1CCN(S(=O)(=O)NC(C)Cc2ccco2)CC1 (stereo unspecified) | 1.293%
Cc1cncc(C2CCCN(C(=O)c3ccc(C)[nH]c3=O)C2)n1 (stereo unspecified) | 1.082%
CCN1CCCC1CN(CCN(C)C)S(=O)(=O)c1cccc(C#N)c1 (stereo unspecified) | -13.07%
CNC(=O)[C@H]1C[C@H]2OCC[C@H]2N(Cc2ccc(C)o2)C1.O=C(O)C(F)(F)F | -19.44%
O=c1oc(-c2ccc(F)cc2)nn1CN1CCN(C2CCCC2)CC1 | -7.879%
CCOC1CC2(CCN(Cc3cnn(C)c3)CC2)c2ccc(C)cc21 (stereo unspecified) | -1.962%
O=C(O)C(F)(F)F.O=C(c1nc2c(o1)CN(CC1CCC1)C2)N1CCCC1 | 1.201%
Cc1ccc(CN(C(=O)NCC(c2cccs2)N(C)C)C2CC2)o1 (stereo unspecified) | 16.5%
O=C(c1cc(-n2cccn2)ccn1)N1CCOc2ccncc21 | -0.9385%
CC(C#N)CSc1ccccc1NCC(=O)NC(C1CC1)C1CC1 (stereo unspecified) | -11.19%
CC(C)C(=O)N(C)Cc1nnc2n1CCCCC2 | 6.475%
Cc1cc(C2CCCN(C(=O)c3cnn(C)c3)C2)ccn1 (stereo unspecified) | -11.66%
O=C(O)c1cccnc1CN1CCCCC1CCc1cccs1 (stereo unspecified) | 113%
N#CCc1ccc(OCC(=O)N2CCCC(n3cccn3)C2)cc1 (stereo unspecified) | -0.2298%
Cc1nn(C)c(N(C)C)c1CNCc1cccc(Cn2ccnc2)c1 | 81.6%
COCCn1cc(C(=O)N2CCCC2c2ccc(F)cc2)ccc1=O (stereo unspecified) | -7.034%
CC(C(=O)NCCN1CCCCCC1)n1cncn1 (stereo unspecified) | 6.754%
